Screening data: PubChem BioAssay, National Center for Advancing Translational Sciences (NCATS)
EPAC1 antagonist: qHTS for Antagonist of cAMP-regulated guanine nucleotide exchange factor 3 (EPAC1): primary screen; EPAC1 GEF assay, Rap1b-BODIPY-GDP exchange fluorescence; Potency, µM (top dose mostly 115 µM), inactives show at the top dose activity change, negative = inhibition, actives largely listed as inhibitors; hit rate 0.14% among 360,000; AID 720709, 2013;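 also: plate controls were vehicle for no effect and positive control for full effect; nearly all actives have a fitted effect of over 50% in size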
EPAC1 ag: qHTS for Agonist of cAMP-regulated guanine nucleotide exchange factor 3 (EPAC1): primary screen; Rap guanine nucleotide exchange factor 3 (Homo sapiens), O95398; EPAC1 agonist qHTS, biochemical assay; response scale: 100% = response to 6.5 mM cAMP; Potency, µM (titrated, usually from 154 µM), for inactives: at the highest dose activation, most hits filed as activators; hit rate 0.073% among 360,000; also: nearly all actives have a fitted effect of over 60% in size
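Compounds were pinned as a concentration titration into mixtures of EPAC1 (100 nM), BODIPY-GDP-loaded Rap1B (250 nM) and GDP (50 uM). After 5 min at room temperature, fluorescence was followed for 30 min; activity was scaled to 6.5 mM cAMP.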
EPAC2 antag: qHTS for Antagonist of cAMP-regulated guanine nucleotide exchange factor 2 (EPAC2): primary screen; EPAC2 GEF exchange of Rap1B-BODIPY-GDP, fluorescence; Potency, µM (series often up to 114 µM), inactives show top-dose activity, negative = inhibition, usual class: inhibitors; hit rate 0.18% among 360,000; AID 720708, 2013; also: % is scaled to controls: 0 for no effect and ±100 for the full control effect; nearly all actives have a fitted effect of over 45% in size
Target sequence (Q8WZA2 whole entry, looked up): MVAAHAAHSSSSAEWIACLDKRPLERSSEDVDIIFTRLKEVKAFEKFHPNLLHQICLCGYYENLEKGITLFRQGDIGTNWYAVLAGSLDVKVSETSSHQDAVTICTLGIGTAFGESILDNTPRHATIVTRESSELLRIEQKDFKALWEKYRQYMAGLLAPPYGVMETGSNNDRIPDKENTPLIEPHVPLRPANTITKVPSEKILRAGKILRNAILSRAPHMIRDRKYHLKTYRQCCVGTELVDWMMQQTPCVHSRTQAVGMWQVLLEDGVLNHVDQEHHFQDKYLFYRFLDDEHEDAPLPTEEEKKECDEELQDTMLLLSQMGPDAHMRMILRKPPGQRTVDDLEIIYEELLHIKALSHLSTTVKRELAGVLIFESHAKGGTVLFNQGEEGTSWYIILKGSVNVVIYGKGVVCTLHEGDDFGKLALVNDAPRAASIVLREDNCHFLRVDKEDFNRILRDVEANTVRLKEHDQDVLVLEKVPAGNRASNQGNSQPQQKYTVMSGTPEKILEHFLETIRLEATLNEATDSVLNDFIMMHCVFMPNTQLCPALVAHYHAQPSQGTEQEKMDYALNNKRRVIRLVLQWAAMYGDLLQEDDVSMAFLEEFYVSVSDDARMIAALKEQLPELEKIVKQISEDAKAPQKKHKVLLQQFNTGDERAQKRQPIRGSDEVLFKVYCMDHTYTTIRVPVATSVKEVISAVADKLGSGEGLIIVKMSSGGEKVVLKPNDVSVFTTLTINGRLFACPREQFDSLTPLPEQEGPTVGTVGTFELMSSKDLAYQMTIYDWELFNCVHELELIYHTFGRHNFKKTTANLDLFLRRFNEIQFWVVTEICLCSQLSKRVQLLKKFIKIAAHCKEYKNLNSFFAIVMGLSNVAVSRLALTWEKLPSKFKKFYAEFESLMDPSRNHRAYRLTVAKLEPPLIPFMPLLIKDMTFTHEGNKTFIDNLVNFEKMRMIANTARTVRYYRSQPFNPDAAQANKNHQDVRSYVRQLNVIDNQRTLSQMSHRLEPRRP
HEK293 tox: qHTS of GLP-1 Receptor Inverse Agonists: Cytotox Screen; HEK293 cAMP-luciferase reporter cells, luminescence, 24 h; Potency, µM (titrated, usually from 38.3 µM), for the others: at the top dose activity change, negative = inhibition, actives largely listed as inhibitors; hit rate 0.13% among 410,000;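 also: loss of luciferase light is scored as toxicity; % is scaled to controls: 0 for no effect and ±100 for the full control effect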
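To flag toxic compounds, the library was rerun on cells for 24 hr at 37 deg C and 5% CO2. Viability-linked luminescence was captured 12 min after adding luciferase detection reagent.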
USP1-UAF1 inh: Inhibitors of USP1/UAF1: Primary Screen. Ubiquitin carboxyl-terminal hydrolase 1 (Homo sapiens), O94782. AID 743255, 2014. recombinant USP1/UAF1, Ub-Rhodamine cleavage fluorescence. Potency, µM (highest dose often 57.1 µM), for inactives: top-dose activity change, negative = inhibition, usual class: inhibitors. hit rate 0.23% among 390,000; also: % is scaled to controls: 0 for no effect and ±100 for the full control effect; nearly all actives have a fitted effect of over 60% in size
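In this screen, compounds sit with the deubiquitinase complex (1nM) for 15 min at room temperature before Ub-Rho is added at 150nM final. Fluorescence rise is then followed for 6 reads every 60 seconds.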
EPAC2 agonist: qHTS for Agonist of cAMP-regulated guanine nucleotide exchange factor 4 (EPAC2): primary screen | hit rate 0.079% among 360,000 | Rap guanine nucleotide exchange factor 4 (Homo sapiens), Q8WZA2 | Potency, µM (highest dose often 154 µM), inactives show top-dose activation, most hits filed as activators | AID 720711, 2013 | EPAC2 activation, biochemical qHTS; response scale: 100% = 6.5 mM cAMP response; also: nearly all actives have a fitted effect of over 50% in size
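EPAC2 (100 nM) mixed with Rap1B loaded with BODIPY-GDP (250 nM) plus 50 uM unlabeled GDP; compounds pinned in, 5 min RT, then read every 5 min for 30 min (ex 480, em 540 nm). Normalized to cAMP control.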
Starred values were filed as active, the others as inactive; i = inactive; ? = inconclusive; · = no result given; [ ] = dose if it differs, or a comment. Compounds with a hit are over-represented: about 0.55% of the library has one in this group of screens. Calls follow the shape of the dose curve; as a rule, active = well fitted curve in the direction sought with a large enough effect; inconclusive = small, poorly fitted or top-dose-only effect, or another doubt; inactive = no such curve, though single readings can be large; an effect the other way counts as inactive or inconclusive. Potency is read from the fitted curve at half-maximal effect.

SMILES | EPAC1 antagonist | EPAC1 ag | EPAC2 antag | HEK293 tox | USP1-UAF1 inh | EPAC2 agonist
O=C(O)c1cc(O)c2c(c1)[C@@H]([C@H]1c3cc(C(=O)O)cc(O)c3C(=O)c3c(O[C@@H]4O[C@H](CO)[C@@H](O)[C@H](O)[C@H]4O)cccc31)c1cccc(OC3O[C@H](CO)[C@@H](O)[C@H](O)[C@H]3O)c1C2=O (some centres undefined) | ? | 5% | ? | ? | 5.6µM* | 8%
C#Cc1ccc([C@H]2C=C(C(=O)NCc3ccccc3)O[C@@H](OCC)[C@@H]2CCCO)cc1 | -27% | -19% | 25µM* | 0% | -23% | -5%
CC(CCC(C)C(C)(C)C)[C@@H]1CC[C@H]2C3C[C@H](OS(O)(=S)=S)[C@H]4C[C@H](OS(O)(=S)=S)[C@@H](OS(O)(=S)=S)C[C@]4(C)[C@H]3CC[C@]12C (some centres undefined) (tested in a mixture with another compound) | 16µM* | -16% | 20µM* | ? | 18µM* | 25%
CN(C)c1ccc(/C=C2\C(=N)N3N=C(CC(=O)N4CCCC4)SC3=NC2=O)cc1Br | 0% | 10% | -12% | -11% | -5% | 4%
CCOc1ccc(NC(=O)CSc2oc(-c3ccco3)nc2S(=O)(=O)c2ccccc2)cc1 | · | · | · | 0% | -25% | ·
Oc1ccc2ccccc2c1-c1sc(Nc2ccccc2)n[n+]1-c1ccc(F)cc1 | ? | -79% | 50µM* | -17% | 265% | -336%
COC(=O)c1ccc(/C=C2\SC(=S)N(CCCC(=O)NCCCN3CCOCC3)C2=O)cc1 | 11% | -10% | 1% | 8.9µM* | -17% | -1%
O=C(NCc1cccc(F)c1)c1cccc2c1C(=O)c1ccc(N3CCCC3)cc1S2(=O)=O | 79% | 28µM* | 124% | 33% | ? | ?
O=c1[nH]c(Nc2ccc(F)cc2)cc2ccccc12 | ? | 0% | ? | 11% | 13µM* | 19%
C=CCn1c(-c2csc(-c3ccc(Cl)cc3)n2)n[nH]c1=S | 2% | 3% | 1% | 3.5µM* | -5% | 11%
Cn1c(N=Nc2ccccc2)nc2ccccc21 | -2% | 1% | -5% | 10µM* | -24% | -9%
CCOc1cccc(CNc2ccc(O)cc2)c1OCc1ccccc1Cl | 28µM* | 15% | -8% | -19% | ? | -15%
O=C(Cc1cccs1)N/N=C\c1ccc([N+](=O)[O-])s1 | -17% | 1% | 5% | -22% | -20% | -5%
Cc1cc(O)c(C(c2ccc(Cl)cc2)N2CCN(c3ccccc3)CC2)c(=O)n1Cc1ccco1 (centres undefined) | · | · | · | -1% | -20% | ·
Cc1cc(C)nc(N/N=C/c2ccccc2OCc2ccc(Br)cc2)n1 | -2% | 4% | 0% | 12% | -17% | 5%
COc1ccc(/C=C2\SC(=S)NC2=O)cc1OS(=O)(=O)c1ccc(NC(C)=O)cc1 | ? | -7% | 50µM* | ? | -19% | -6%
Cc1ccc(NC(=O)CN2C(=O)N/C(=C/c3ccccc3OCc3cccc(C(=O)O)c3)C2=O)cc1 | ? | 6% | ? | -5% | ? | 3%
COc1ccc(N2CCN(S(=O)(=O)CCNC(=O)c3ccc4c(c3)OCO4)CC2)cc1 | -3% | 10% | -4% | -11% | -15% | 4%
Cc1ccc(-n2c(Cl)c(Cl)nc(Cl)c2=O)cc1 | ? | 6% | -6% | 2.8µM* | -10% | 5%
Nc1ccc(Cn2ccc3c4c(N)nc(N)nc4ccc32)cc1 | 1% | -4% | -3% | 7.9µM* | -20% | 2%
COc1ccc(NC(=O)[C@@H]2[C@@H]3C(=O)N(C4CCCCC4)C(=O)[C@@H]3C3c4ccccc4C=CN32)cc1 (some centres undefined) | -1% | 3% | -5% | -1% | 32µM* | -8%
COc1ccc(NC(=O)[C@H]2O[C@@H]3OC(C)(C)O[C@@H]3[C@H]3OC(C)(C)O[C@H]32)c(OC)c1 | · | · | · | -14% | ? | ·
C=CCOc1ccc(C(c2c(C(=O)O)[nH]c3ccccc23)c2c(C(=O)O)[nH]c3ccccc23)cc1 | ? | 0% | -18% | 0% | ? | -10%
COc1cc2c3nnc(-c4ccccc4)c-3cn(Cc3ccc(F)cc3)c2cc1OC | 2% | 9% | 71µM* | 45% | -20% | 30%
CCOc1ccc(-n2c(SC(C)C(=O)OC)nc3c([nH]c4ccccc43)c2=O)cc1 (centres undefined) | · | · | · | 2% | -30% | ·
SMILES | EPAC1 antagonist | EPAC1 ag | EPAC2 antag | HEK293 tox | USP1-UAF1 inh | EPAC2 agonist
Cc1cc(C)nc(N/N=C/c2ccccc2OCc2cccc(Br)c2)n1 | -21% | 14% | -12% | 4µM* | -10% | 0%
O=C1C(=O)c2ccccc2C(O)=C1CCCCl | -13% | 0% | 3% | -23% | 20µM* | -4%
CCS(=O)(=O)N1CCc2cc(C(=O)NCc3ccccc3Cl)ccc21 | · | · | · | -6% | -10% | ·
CCCc1sc(N/N=C/c2ccccn2)nc1-c1ccc(F)cc1 | -26% | 12% | -15% | ? | -14% | -7%
Cc1ccc2c(c1)N(C(=O)Nc1cccc3c1CCCC3)CCO2 | · | · | · | 19% | -13% | ·
COc1ccc(C(=O)Nc2nc3n(n2)C(c2ccc(Cl)cc2)C=C(c2ccccc2)N3)cc1OC (centres undefined) | · | · | · | i | -27% | ·
O=C(O)CN1C(=O)/C(=C/C=C/c2ccccc2)SC1=S | 1% | 9% | -14%[57.1 µM] | -16% | -23% | 11%
COc1ccc(N(Cc2cccs2)C(=O)c2ccco2)cc1 | · | · | · | -22% | 0% | ·
CCCn1c(=N)c(C(=O)NC2CCCCC2)cc2c(=O)n3cc(C)ccc3nc21 | · | · | · | -2% | -24% | ·
CNC(=O)C1CCC(Cn2c(=O)c3sccc3n(CC(=O)NCc3ccc(F)cc3)c2=O)CC1 (centres undefined) | · | · | · | -7% | -8% | ·
COc1cccc(/C(O)=C/c2nc3ccc(C(=O)NCCc4ccc(Cl)cc4)cc3[nH]c2=O)c1 | -10% | ? | 52% | 19% | ? | 112µM*
CC(C)Nc1ccc(Nc2ccnc3cc4ccccc4cc23)cc1 | ? | 5% | -4% | 4.5µM* | -5% | -16%
COc1cccc(/C(O)=C/c2nc3ccc(C(=O)NCCc4cccc(C)c4)cc3[nH]c2=O)c1 | 3% | 89µM* | -6% | 109% | 2% | 112µM*
C=C(C)C(=O)OCC(=O)NCc1ccccc1 | -9% | -5% | 4% | 11µM* | -2% | 2%
